# Screens (PubChem)
# Only some compounds are listed: those with a hit (about 2.8% of all), similar ones and a draw of the others.
# IP6K1 inh = IP6K1 kinase inhibition. Q92551. IP6K1 kinase, ADP-Glo luminescence, 2 h; stronger effect = lower value. activity change, % (series mostly up to about 58 µM). actives 0.81% (n = 140,000). AID 1645851; in the data active = activity change below about -25%; also: % is scaled to controls: 0 for no effect and ±100 for the full control effect
#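 ADP-Glo luminescence measures ADP made by human IP6K1 during a 2 h RT reaction with ATP/IP6 (mix at 1.3 mM/130 uM); top library doses 57.5 and 19.1 uM final.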
# KDM5B inh = KDM5B demethylase inhibition; KDM5B demethylase, FDH-coupled NADH fluorescence (FDH is formaldehyde dehydrogenase); Potency, µM (top dose mostly 57.7 µM), most hits filed as inhibitors; actives 2.6% (n = 220,000); also: potency is read from the fitted curve at half-maximal effect; 0% is about no effect; nearly all actives have a fitted effect of over 70% in size
# Target sequence (Q9UGL1 whole entry, looked up): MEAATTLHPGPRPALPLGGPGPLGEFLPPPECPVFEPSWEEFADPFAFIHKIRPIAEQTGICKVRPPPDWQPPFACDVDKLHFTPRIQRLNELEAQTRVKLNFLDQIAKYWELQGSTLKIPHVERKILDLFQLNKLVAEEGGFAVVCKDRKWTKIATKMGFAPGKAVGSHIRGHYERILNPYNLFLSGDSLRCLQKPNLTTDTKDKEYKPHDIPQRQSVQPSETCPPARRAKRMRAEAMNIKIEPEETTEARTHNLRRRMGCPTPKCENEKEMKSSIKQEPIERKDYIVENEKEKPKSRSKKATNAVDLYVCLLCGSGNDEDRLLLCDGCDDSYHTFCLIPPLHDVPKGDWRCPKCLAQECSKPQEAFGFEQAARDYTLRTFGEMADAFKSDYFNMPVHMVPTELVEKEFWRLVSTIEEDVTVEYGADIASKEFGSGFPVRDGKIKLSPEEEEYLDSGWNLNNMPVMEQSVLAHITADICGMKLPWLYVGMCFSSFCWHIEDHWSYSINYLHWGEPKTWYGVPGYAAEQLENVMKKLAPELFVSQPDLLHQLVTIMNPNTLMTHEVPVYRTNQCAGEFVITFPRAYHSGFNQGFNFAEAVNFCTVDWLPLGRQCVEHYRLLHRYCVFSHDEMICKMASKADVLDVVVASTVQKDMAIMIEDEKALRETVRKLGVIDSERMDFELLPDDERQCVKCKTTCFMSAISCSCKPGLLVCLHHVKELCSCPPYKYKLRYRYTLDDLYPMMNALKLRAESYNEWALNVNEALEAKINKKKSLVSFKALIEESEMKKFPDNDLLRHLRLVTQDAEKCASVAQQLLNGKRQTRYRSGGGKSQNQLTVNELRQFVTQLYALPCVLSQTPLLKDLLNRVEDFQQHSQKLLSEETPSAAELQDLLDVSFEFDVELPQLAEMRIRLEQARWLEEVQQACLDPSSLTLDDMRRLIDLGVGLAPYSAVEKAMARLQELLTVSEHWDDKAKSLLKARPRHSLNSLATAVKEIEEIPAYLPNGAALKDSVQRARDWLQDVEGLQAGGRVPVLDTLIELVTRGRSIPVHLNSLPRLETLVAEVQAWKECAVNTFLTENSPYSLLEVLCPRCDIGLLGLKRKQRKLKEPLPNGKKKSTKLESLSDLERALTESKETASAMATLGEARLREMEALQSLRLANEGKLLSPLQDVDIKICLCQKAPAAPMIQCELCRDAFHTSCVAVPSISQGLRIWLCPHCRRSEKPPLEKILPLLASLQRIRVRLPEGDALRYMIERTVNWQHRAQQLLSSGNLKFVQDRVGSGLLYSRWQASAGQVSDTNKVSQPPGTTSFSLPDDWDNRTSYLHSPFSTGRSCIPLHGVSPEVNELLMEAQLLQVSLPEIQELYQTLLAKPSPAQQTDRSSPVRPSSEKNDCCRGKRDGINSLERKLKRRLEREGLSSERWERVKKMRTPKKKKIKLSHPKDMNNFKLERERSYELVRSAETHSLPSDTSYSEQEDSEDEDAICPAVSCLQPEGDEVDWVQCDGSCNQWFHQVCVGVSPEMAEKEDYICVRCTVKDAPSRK
#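 qHTS format, multiple compound concentrations. Buffer 50 mM HEPES pH 7.5/0.01% Tween-20; 200 nM KDM5BΔAP final; 10 min compound preincubation; substrate-mix levels 12.5 µM peptide, 25 µM α-KG, 0.25 mM NAD⁺; 30 min RT; ΔRFU.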
# SNCA expr inh = SNCA gene expression inhibition | HEK-293 SNCA-luciferase knock-in, luminescence, 24 h | Potency, µM (highest dose often 57.2 µM), without a hit: at the top dose activity change, negative = inhibition, most hits filed as inhibitors | actives 0.17% (n = 140,000) | AID 1671194;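 also: potency is read from the fitted curve at half-maximal effect; plate controls were DMSO cells for no effect and cell-free wells for full effect; nearly all actives have a fitted effect of over 45% in size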
# SNCA viab count = counter-screen for SNCA expression inhibitors: cell viability | HEK-293-SNCA-luc viability, GF-AFC fluorescence, 24 h | Potency, µM (series often up to 57.1 µM), inactives show top-dose activity change, negative = cytotoxicity, most hits filed as cytotoxic | actives 0.12% (n = 150,000) | AID 1671193;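 also: potency is read from the fitted curve at half-maximal effect; 0% = DMSO-treated cells and -100% = medium-only wells without cells; nearly all actives have a fitted effect of over 30% in size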
#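 Cytotoxicity counterscreen: after 24 h compound treatment of genome-edited SNCA-luciferase HEK-293 cells, live-cell protease substrate GF-AFC read by fluorescence after 30 min; activity scaled between DMSO (0%) and medium-only (-100%), curves Hill-fitted.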
# An asterisk follows results filed as active; i = inactive; ? = inconclusive; . = no result shown; ! = repeats disagree; [ ] = remark or other dose. Unless noted, calls follow the shape of the dose curve; as a rule, active = well fitted curve in the direction sought with a large enough effect; inconclusive = small, poorly fitted or top-dose-only effect, or another doubt; inactive = no such curve, though single readings can be large; an effect the other way counts as inactive or inconclusive.
SMILES,IP6K1 inh,KDM5B inh,SNCA expr inh,SNCA viab count
Cc1ccc(Cl)cc1N1CCN(c2ncnc3onc(C)c23)CC1,17,i,?,0%
CC1(C)[C@@H]2CC=C(CO[C@@H]3O[C@H](CO[C@@H]4OC[C@H](O)[C@H](O)[C@H]4O)[C@@H](O)[C@H](O)[C@H]3O)[C@H]1C2,-1,.,.,1%[23.9 µM]
O=C(NCC1Cn2cccc2CN1Cc1ccccc1)C1CC1 (configuration not stated),10,28µM*,13%,5%
O=C(Nc1cccc(F)c1)C1(CCO)CCN(c2ncccn2)C1 (configuration not stated),-5,28µM*,10%,-2%
COc1ccc(-c2ccnc3nc(-c4ccco4)nn23)c(F)c1,-5,16µM*,54%,2%
CN1CCCC2(C1)CN(C)c1ccc(C(=O)NCCc3ccccc3)cc12 (configuration not stated),9,32µM*,12%[87.6 µM],-1%[87.6 µM]
COc1ccc(-c2ccc3c(c2)C(=O)N2CCN(C(=O)c4cccc(F)c4)C[C@@H]2C(=O)N3)cc1,3,18µM*,28%,-6%
Cn1nc(C(=O)N(Cc2ccc(F)cc2)C2CC2)c2ccccc2c1=O,.,i,.,.
COCCNc1ccc(-c2noc([C@@H]3CCCN3Cc3ccccc3F)n2)cn1,-13,?,-7%[87.6 µM],-4%[87.6 µM]
O=c1c2c(n(Cc3cccnc3)n1CCc1ccccc1)CN(CC1CCOC1)CC2 (configuration not stated),-8,35µM*,-4%[87.6 µM],2%[87.6 µM]
COc1ccccc1-n1cc(-c2ccnc(N3CCCN(C(C)=O)CC3)n2)cn1,21,32µM*,7%,-29%
COc1cc2c(cc1OC)C(C[C@H]1CN(S(=O)(=O)c3ccc(C#N)cc3)CC[C@H]1CC(=O)O)=NCC2,-8,28µM*,15%,15%
O=C1c2cnc(-c3ccccc3OCc3ccccc3)nc2OCCN1CC1CC1,15,32µM*,15%[87.6 µM],-17%[87.6 µM]
O=C(NC1CC1)c1ccc2nnc(-c3cccnc3)n2c1,7,112µM*,-19%[87.6 µM],-4%[87.6 µM]
O=C(NCc1cccc(Cl)c1)c1ccc(Cn2ccn3nc4c(c3c2=O)CCCC4)cc1,-14,?,-6%,-7%
COC(=O)C1=CN(Cc2ccc(F)cc2)C=C(C(=O)OC)C1c1cccc(O)c1,.,i,.,.
COc1ccc(CN2CCNc3cnc(Nc4cccnc4)cc3C2)cc1O,-14,35µM*,-29%[87.6 µM],6%[87.6 µM]
O=C(NCC(F)(F)F)c1cc(C2CC2)nc2onc(C3CCCNC3)c12 (configuration not stated),7,?,15%,2%
COc1ncccc1-c1nccc2c(=O)cc(N(C)C)oc12,-5,35µM*,24%[87.6 µM],6%[87.6 µM]
CCOc1ccc(-c2cc3c(=O)n(CCNC(=O)Cc4ccccc4C)ccn3n2)cc1,-2,22µM*,19%,-2%
C=C(C)CNc1ccc(C(=O)NCCC2CCCCN2C)cn1 (configuration not stated),3,?,-12%,-5%
CCn1nc(C)cc1C(=O)N[C@@H]1c2ccccc2C2(CCNCC2)[C@H]1OC,9,i,-11%,-14%
Cc1ccc(C(=O)NCc2nnc3c(-c4nc(C(C)C)no4)cccn23)cc1,18,?,-22%,6%
CN1CCC([C@@H]2CN(C(=O)c3ccccc3Cl)C[C@H]2C(N)=O)CC1,-3,i,-14%,8%[12.5 µM]
COc1cccc(-c2cc(-c3cccs3)nc3c(C)noc23)c1,-11,?,-11%[87.6 µM],8%[87.6 µM]
SMILES,IP6K1 inh,KDM5B inh,SNCA expr inh,SNCA viab count
Cn1ccc2c(C(=O)NCc3cccnc3)nc(-c3ccccc3C#N)cc21,-7,13µM*,16%[87.6 µM],-19%[87.6 µM]
Cc1cc(C)c([S+](=O)([O-])c2nnn3c2nc(NCc2ccncc2)c2ccccc23)c(C)c1,7,?,-21%,-4%
O=C(c1nnc(CNc2ccccn2)n1-c1cccnc1)N1CCC[C@@H]1C(c1ccccc1)c1ccccc1,0,13µM*,-11%,3%
COc1ccc(CNc2nc(-c3c(C)noc3C)nc3ccccc23)c(OC)c1,.,.,0%,-9%
O=C(c1cc(Br)cn2ccnc12)N1CCCC1,-18,35µM*,-22%[87.6 µM],4%[87.6 µM]
Cc1noc2c(-c3ccc(N4CCOCC4)cc3)cc(-c3cccnc3)nc12,0,?,?,28%[87.6 µM]
CS(=O)(=O)N(Cc1ccccc1)c1ccc(C(=O)Nc2cccc(Cl)c2)cc1,-5,?,-14%,6.3µM*
C#CCNC(=O)c1ccc2nccn2c1,-9,141µM*,8%[87.6 µM],0%[87.6 µM]
CCC(C(=O)NCc1nnc2c(-c3nc(C)no3)cccn12)c1ccccc1 (configuration not stated),15,32µM*,-16%,0%
COc1ccc2[nH]c3c(c2c1)CCNC31CCN(C(C)C)CC1,9,22µM*,2%,7%[12.5 µM]
CCc1noc(-c2cccn3c(CNC(=O)c4c(F)cccc4Cl)nnc23)n1,35,28µM*,-15%,-5%
CCCNC(=O)NCC1c2cc(OC)c(OC)cc2CCN1C(=O)NC(C)C (configuration not stated),16,22µM*,-6%,3%
COC(=O)[C@]12C[C@H](CC(=O)NCC34CC5CC(CC(C5)C3)C4)C(=O)N(Cc3ccccc3)C1=C[C@H](COCc1ccccc1)O[C@@H]2C,.,i,.,.
CCc1noc(-c2cccn3c(CNC(=O)c4ccccc4)nnc23)n1,16,28µM*,-4%,-11%
O=C1COc2ccc(Nc3ccccc3)nc2CN1Cc1ccccc1,-21,?,-28%[87.6 µM],-6%[87.6 µM]
CCOc1ccc(CC(=O)N2C[C@@H](COC)[C@H](c3ccncc3)C2)cc1,12,i,12%,-9%
COc1ccc(C)cc1CN(C)Cc1ccc(C#N)cc1,.,i,.,.
COCCNC(=O)c1nc(-c2ccsc2)c2ccccn12,-5,40µM*,58%[87.6 µM],8%[87.6 µM]
O=S(=O)(NC[C@H]1O[C@@H](CO)[C@@H](O)[C@H]1N1CCN(c2ccccn2)CC1)c1ccc(Cl)cc1,-2,28µM*,34%,4%
COc1ccc(CN2CCC[C@H]2c2nc(-c3ccnc(N4CCOCC4)c3)no2)cc1,4,32µM*,-2%[87.6 µM],0%[87.6 µM]
Cn1c(=O)c(-c2cccc(Cl)c2)c(O)c2ccccc21,.,i,.,.
CCOC(=O)c1c(NC(=O)c2ccc(OC)c(OC)c2)sc2c1CCCCC2,9,i,39%,8%
C[S+](=O)([O-])Nc1cccc(-c2cc3c(ccn3Cc3cccnc3)c(C3=CCOCC3)n2)c1,-10,?,4%,8%
